The text below walks through data of PubChem BioAssay (NCATS).

For assay [1], the target named is Lysosomal acid glucosylceramidase (Homo sapiens) (UniProt P04062). Briefly: Glucocerebrosidase-p2 (AID 348; in the data active = potency below about 10 µM; note: potency is the fitted concentration of half-maximal effect). The note with it: purified GBA, blue fluorogenic substrate, 40 min. The essentials:
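Compounds titrated from 0.6 nM upwards against 0.2 nM enzyme in pH 5.9 citric acid/KH2PO4, taurocholate, tween-20; blue fluorogenic substrate 80 uM, 40 min room temperature, stopped and read Ex 365/Em 440 for AC50.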

Assay [2] in a line: AP1 Signaling Pathway (AID 357). Note: % is set by controls: 0 for no effect and ±100 for the full control effect. To be noted: ME-180 AP-1-bla reporter, EGF-induced, beta-lactamase ratio, 5 h; at 7.69 µM (top of the series) unless noted. In outline: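 AP-1-bla ME-180 cells with beta-lactamase reporter under AP-1 response element, stimulated with EC50 EGF; compounds titrated, 5 hours at 37 degrees Celsius. CCF4 read at 460/530 nm ratio; positive and negative modulators judged by AC50.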

Assay [3] concerns the target Cytochrome P450 1A2 (Homo sapiens) (UniProt P05177). Nature of the assay: p450-cyp1a2 (AID 410; calls by dose curve;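 note: -100% = full effect of reference inhibitor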). To be noted: recombinant CYP1A2, luciferin-ME demethylation, luminescence; series mostly up to 57 µM. The essentials:
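Human CYP1A2 (20nM) demethylated Luciferin-ME at its Km (100uM) in 100mM KPO4. After 10 min compound preincubation, NADPH regeneration ran the reaction 60 min at room temperature. Luciferin was read by luminescence, normalized to 57 uM furafylline.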

Assay [4] is described as follows: NFAT Signaling Pathway (AID 444).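 Note: carbachol stimulus at about its EC50 of 1 µM final; % is set by controls: 0 for no effect and ±100 for the full control effect.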 To be noted: Jurkat NFAT-bla M1, carbachol, beta-lactamase ratio, 5 h; at 7.69 µM (top of the series) unless noted. In outline:
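Jurkat cells carrying an NFAT-driven β-lactamase reporter and co-transfected muscarinic M1 receptor were treated with compound plus carbachol (1 uM final, an EC50 level) for 5 h at 37 °C. CCF4 loading followed for 1 h at RT; 460/530 nm ratio gave %activity.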

Assay [5] in a line: Stat Signaling Pathway (AID 446).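 Note: ME-180 cervical cancer cells given 40 pM IL-6 alongside compound; SIE-controlled beta-lactamase reporter measured as 460/530 nm FRET emission ratio; % is set by controls: 0 for no effect and ±100 for the full control effect.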 To be noted: ME-180 SIE beta-lactamase reporter, IL-6 stimulated, 5 h; at 7.69 µM (top of the series) unless noted. The essentials:
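IL-6/STAT signaling read in ME-180 cells via an SIE beta-lactamase reporter. Stimulus was 40 pM IL-6 (its AC50) for 5 hrs, so both activation and inhibition register.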

Assay [6] has as its target Glucocorticoid receptor (Homo sapiens) (UniProt P04150). Nature of the assay: GR-EFC Redistribution (AID 451; calls by dose curve; note: potency is the fitted concentration of half-maximal effect). To be noted: CHO-K1 GR-EFC translocation, beta-gal luminescence, 2 h. In outline:
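CHO-K1 cells stably expressing nuclear-localized β-gal enzyme acceptor and GR fused C-terminally to the enzyme donor fragment; ligand-driven nuclear translocation restores β-gal by complementation. Compounds titrated up to 46 uM final, 2 h at 37 °C; luminescence read.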

In assay [7] the target is Mitogen-activated protein kinase 10 (Mus musculus) (UniProt Q61831). Briefly: JNK3 AlphaScreen Assay (AID 530).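 Note: kinase came from lysate of stimulated human HepG2 cells; signal reports phosphorylation of biotinylated GST-cJun 1-79 at Ser73 with 10 µM ATP; % is set by controls: 0 for no effect and ±100 for the full control effect.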 The note with it: JNK3 lysate, c-Jun phosphorylation; series mostly up to 57.1 µM. In outline:
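JNK3 came from HepG2 lysates pre-activated with IL-1beta and TNF-alpha and phosphorylated biotinylated GST-cJun (1-79) at 10 uM ATP, pH 7.6, room temperature. Compounds were titrated. AlphaScreen signal used anti-phospho-cJun (Ser73) antibody.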
A general note: Bead proximity is the source of the signal in Alpha formats.

The target of assay [8] is Cytochrome P450 2C9 (Homo sapiens) (UniProt P11712). Briefly: qHTS Assay for Inhibitors and Substrates of Cytochrome P450 2C9 (AID 883; active = well fitted curve in the direction sought with a large enough effect; an effect the other way counts as inactive or inconclusive; note: potency is the fitted concentration of half-maximal effect; nearly all actives have a fitted effect of over 60% in size). To be noted: recombinant CYP2C9, luciferin-H luminescence, 60 min; series mostly up to 57.1 µM. The essentials:
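A luminogenic readout tracked human CYP2C9 (10nM) converting deoxyluciferin (100uM, at KM) in 25mM KPO4 during 60 min at 37C with regenerated NADPH. Values normalized to 57uM sulphaphenazole as complete inhibition.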

For assay [9], the target named is Cytochrome P450 2C19 (Homo sapiens) (UniProt P33261). Nature of the assay: qHTS Assay for Inhibitors and Substrates of Cytochrome P450 2C19 (AID 899; active = well fitted curve in the direction sought with a large enough effect; an effect the other way counts as inactive or inconclusive; note: potency is the fitted concentration of half-maximal effect; nearly all actives have a fitted effect of over 60% in size). The note with it: recombinant CYP2C19, luciferin-H EGE luminescence; series mostly up to 57.1 µM. The essentials:
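NADPH-dependent conversion of Luciferin-H EGE (10uM, at KM) by 5nM enzyme in 50mM KPO4, 60 min at 37C following 10 min compound preincubation. Stopped with luciferin detection buffer; luminescence read after 20 min.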
(In general: qHTS replaces the single test concentration by a dilution series.)

Assay [10] can be described thus: qHTS Assay for Identification of Small Molecule Agonists for Hypoxia Response Element Signaling Pathway (AID 914; active = well fitted activation curve with a large enough effect in the signal ratio, with a control signal flat, not every such curve was filed as active; the % refers to the signal ratio; note: % of control where 0% means no effect). To be noted: ME-180 (cervical carcinoma) HRE-bla reporter, beta-lactamase ratio, CoCl2, 17 h; activation: stronger effect = higher value. The essentials: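 A beta-lactamase reporter under hypoxia response element control in ME-180 cells served as the system. Compound titrations plus EC50 CoCl2 ran 17 h at 37 degrees Celsius; AC50 values were fitted from %Activity.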

Assay [11] is described as follows: qHTS Assay for Lipid Storage Modulators (AID 1519; calls by dose curve). To be noted: Drosophila S3 cells, BODIPY lipid droplet/cell ratio, laser cytometry, cells loaded with oleic acid; for activity change, negative = inhibition: at 57.5 µM (top of the series). The essentials: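 Cells seeded at 5,000 per well were treated with compounds over a concentration series and loaded with oleic acid (400 uM, as added). Lipid droplet fluorescence (488 nm excitation, 500-530 nm channel) was read by laser-scanning cytometry and normalized to 20 uM Triacsin C.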

A short description of assay [12]: Primary qHTS for small molecule stabilizers of the endoplasmic reticulum resident proteome: Secreted ER Calcium Modulated Protein (SERCaMP) assay (AID 1508630; active = well fitted curve in the direction sought with a large enough effect; an effect the other way counts as inactive or inconclusive; note: % is set by controls: 0 for no effect and ±100 for the full control effect). To be noted: SH-SY5Y GLuc-SERCaMP (Gaussia luciferase released on ER calcium loss) secretion, thapsigargin, luminescence; series mostly up to 38.4 µM. The essentials: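 GLuc-SERCaMP-expressing SH-SY5Y cells, pretreated 16 h with compound, are challenged with thapsigargin to empty ER calcium stores; after 4 h, coelenterazine is added directly to the medium and luminescence is imaged.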

The target in assay [13] is 3',5'-cyclic-AMP phosphodiesterase 4B (Homo sapiens) (UniProt Q07343). Briefly: qHTS Assay for Inhibitors of PDE-IV (AID 607; active = well fitted activation curve with a large enough effect in the main read-out, with a control signal flat, not every such curve was filed as active; note: % of control where 0% means no effect). To be noted: HEK293 ACTOne CNG channel cells, membrane potential fluorescence; series mostly up to 22.9 µM. The essentials:
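Live HEK293 cells with a modified cyclic nucleotide-gated (CNG) channel report intracellular cAMP via membrane-potential dye fluorescence (ex 535/em 590 nm). Endogenous PDE-IV was targeted. Compounds were tested at up to 22.9 uM final; RO 20-1724 100 uM served as control.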

The target in assay [14] is Cytochrome P450 2D6 (Homo sapiens) (UniProt P10635). Briefly: qHTS Assay for Inhibitors and Substrates of Cytochrome P450 2D6 (AID 891; active = well fitted curve in the direction sought with a large enough effect; an effect the other way counts as inactive or inconclusive; note: potency is the fitted concentration of half-maximal effect; nearly all actives have a fitted effect of over 60% in size). To be noted: recombinant CYP2D6, luciferin-ME EGE luminescence; series mostly up to 57.1 µM. In outline:
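Human CYP2D6 (5 nM) with 30 uM Luciferin-ME EGE (at Km) in 100 mM KPO4, compound preincubated 10 min, then NADPH regeneration system for 60 min at room temperature. Luciferin read by luminescence; normalized to 1.43 uM quinidine.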

Assay [15] deals with Cytochrome P450 3A4 (Homo sapiens) (UniProt P08684). Briefly: qHTS Assay for Activators of Cytochrome P450 3A4 (AID 885; active = well fitted curve in the direction sought with a large enough effect; an effect the other way counts as inactive or inconclusive; note: nearly all actives have a fitted effect of over 65% in size). To be noted: recombinant CYP3A4, Luciferin-PPXE luminescence, 60 min; series mostly up to 57.1 µM. In outline: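 Quantitative HTS format: compounds preincubated with 20nM human CYP3A4 and Luciferin-PPXE substrate at KM, reaction started by NADPH regeneration, stopped after 60 min, luciferase luminescence read 20 min later.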

Setting [16] is: measured here: cell count channel max response.
[17] abbreviates: measured here: lipid channel max response.

Records with an inconclusive call do not appear. The source made the active and inactive calls. Unless noted, calls come from the whole dose curve; as a rule, active = well fitted curve in either direction with a large enough effect (not every such curve was filed as active); inconclusive = small, poorly fitted or top-dose-only effect, or another doubt; inactive = flat fitted curve, though single readings scatter.

3',5'-cyclic-AMP phosphodiesterase 4B (Homo sapiens), sequence (Q07343 whole entry, looked up): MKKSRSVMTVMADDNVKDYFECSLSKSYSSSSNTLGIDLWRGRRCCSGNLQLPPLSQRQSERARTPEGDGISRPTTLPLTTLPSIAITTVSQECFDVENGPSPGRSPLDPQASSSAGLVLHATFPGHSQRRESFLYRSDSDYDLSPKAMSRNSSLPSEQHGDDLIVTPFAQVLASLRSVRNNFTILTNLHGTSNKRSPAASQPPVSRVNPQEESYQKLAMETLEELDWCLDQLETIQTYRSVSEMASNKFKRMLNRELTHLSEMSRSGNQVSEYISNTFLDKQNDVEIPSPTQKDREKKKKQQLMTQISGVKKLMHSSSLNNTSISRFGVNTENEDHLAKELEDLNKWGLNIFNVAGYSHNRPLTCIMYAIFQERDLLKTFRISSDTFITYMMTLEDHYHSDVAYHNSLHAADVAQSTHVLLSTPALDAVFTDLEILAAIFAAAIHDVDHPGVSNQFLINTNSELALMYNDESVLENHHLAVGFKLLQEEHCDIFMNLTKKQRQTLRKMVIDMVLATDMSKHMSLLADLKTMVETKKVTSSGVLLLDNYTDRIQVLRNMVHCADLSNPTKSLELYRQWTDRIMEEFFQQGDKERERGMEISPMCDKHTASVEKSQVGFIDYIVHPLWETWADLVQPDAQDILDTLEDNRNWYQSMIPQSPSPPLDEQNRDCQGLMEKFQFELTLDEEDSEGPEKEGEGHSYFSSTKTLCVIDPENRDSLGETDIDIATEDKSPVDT
Glucocorticoid receptor (Homo sapiens), sequence (P04150 whole entry, looked up, the tested form may be a part): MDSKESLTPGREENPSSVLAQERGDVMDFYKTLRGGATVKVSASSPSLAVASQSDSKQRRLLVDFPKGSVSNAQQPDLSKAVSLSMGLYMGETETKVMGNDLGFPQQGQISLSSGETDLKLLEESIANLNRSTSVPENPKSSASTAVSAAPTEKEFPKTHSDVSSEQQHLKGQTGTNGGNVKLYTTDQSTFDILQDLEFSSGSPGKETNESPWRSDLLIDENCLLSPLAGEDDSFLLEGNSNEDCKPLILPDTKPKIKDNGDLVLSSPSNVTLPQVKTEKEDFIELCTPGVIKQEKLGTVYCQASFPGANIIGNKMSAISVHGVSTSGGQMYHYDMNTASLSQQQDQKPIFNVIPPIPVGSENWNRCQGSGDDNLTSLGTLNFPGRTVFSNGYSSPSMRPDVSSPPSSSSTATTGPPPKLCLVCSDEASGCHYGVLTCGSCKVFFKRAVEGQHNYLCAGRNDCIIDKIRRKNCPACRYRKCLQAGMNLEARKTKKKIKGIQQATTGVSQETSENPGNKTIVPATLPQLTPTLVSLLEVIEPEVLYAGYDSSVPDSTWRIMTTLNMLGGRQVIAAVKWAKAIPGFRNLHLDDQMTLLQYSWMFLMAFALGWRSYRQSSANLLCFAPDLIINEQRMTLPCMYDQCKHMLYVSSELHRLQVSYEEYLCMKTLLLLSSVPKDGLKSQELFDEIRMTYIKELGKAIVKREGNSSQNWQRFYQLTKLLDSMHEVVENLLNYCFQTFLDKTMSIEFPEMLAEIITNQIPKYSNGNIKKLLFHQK
Cytochrome P450 1A2 (Homo sapiens), sequence (P05177 whole entry, looked up): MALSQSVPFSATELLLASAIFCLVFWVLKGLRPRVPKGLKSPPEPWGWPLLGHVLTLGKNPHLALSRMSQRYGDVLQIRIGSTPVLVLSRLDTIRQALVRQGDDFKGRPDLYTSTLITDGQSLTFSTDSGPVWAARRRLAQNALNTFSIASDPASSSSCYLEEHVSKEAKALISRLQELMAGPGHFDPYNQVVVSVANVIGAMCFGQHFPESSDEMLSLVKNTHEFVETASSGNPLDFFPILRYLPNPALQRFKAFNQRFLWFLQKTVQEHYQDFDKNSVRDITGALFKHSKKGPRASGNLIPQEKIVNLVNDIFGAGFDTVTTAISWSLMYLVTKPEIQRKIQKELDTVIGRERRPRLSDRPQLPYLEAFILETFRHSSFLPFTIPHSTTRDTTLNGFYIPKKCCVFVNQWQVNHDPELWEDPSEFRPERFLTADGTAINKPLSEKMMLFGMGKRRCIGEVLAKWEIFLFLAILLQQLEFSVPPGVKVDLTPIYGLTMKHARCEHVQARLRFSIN
Lysosomal acid glucosylceramidase (Homo sapiens), sequence (P04062 whole entry, looked up): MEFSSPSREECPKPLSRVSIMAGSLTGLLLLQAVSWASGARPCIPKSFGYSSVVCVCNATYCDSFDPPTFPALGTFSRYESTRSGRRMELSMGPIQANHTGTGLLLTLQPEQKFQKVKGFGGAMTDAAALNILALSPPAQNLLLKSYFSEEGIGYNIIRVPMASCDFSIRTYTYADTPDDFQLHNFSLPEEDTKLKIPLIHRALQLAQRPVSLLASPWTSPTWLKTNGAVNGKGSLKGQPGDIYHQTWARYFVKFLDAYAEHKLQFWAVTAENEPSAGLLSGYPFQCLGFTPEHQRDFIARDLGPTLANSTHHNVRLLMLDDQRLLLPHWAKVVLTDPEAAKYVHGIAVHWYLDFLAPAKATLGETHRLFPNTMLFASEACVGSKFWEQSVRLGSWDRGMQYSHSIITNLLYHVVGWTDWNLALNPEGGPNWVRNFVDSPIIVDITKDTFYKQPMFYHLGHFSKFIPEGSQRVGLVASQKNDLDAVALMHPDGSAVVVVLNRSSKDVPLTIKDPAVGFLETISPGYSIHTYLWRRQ
Cytochrome P450 2D6 (Homo sapiens), sequence (P10635 whole entry, looked up): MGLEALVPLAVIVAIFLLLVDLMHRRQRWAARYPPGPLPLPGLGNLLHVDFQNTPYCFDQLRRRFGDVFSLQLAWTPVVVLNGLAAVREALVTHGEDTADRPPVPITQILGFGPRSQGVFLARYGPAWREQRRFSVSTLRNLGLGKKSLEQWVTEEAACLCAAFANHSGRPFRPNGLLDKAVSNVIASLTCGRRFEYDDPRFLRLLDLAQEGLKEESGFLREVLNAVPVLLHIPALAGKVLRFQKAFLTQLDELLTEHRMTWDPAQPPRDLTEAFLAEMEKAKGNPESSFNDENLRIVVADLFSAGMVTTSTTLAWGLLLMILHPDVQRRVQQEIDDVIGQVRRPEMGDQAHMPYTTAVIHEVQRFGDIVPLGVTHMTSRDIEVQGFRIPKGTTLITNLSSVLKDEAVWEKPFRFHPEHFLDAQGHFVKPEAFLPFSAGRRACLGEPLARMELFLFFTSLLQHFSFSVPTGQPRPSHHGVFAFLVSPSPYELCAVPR
Cytochrome P450 3A4 (Homo sapiens), sequence (P08684 whole entry, looked up): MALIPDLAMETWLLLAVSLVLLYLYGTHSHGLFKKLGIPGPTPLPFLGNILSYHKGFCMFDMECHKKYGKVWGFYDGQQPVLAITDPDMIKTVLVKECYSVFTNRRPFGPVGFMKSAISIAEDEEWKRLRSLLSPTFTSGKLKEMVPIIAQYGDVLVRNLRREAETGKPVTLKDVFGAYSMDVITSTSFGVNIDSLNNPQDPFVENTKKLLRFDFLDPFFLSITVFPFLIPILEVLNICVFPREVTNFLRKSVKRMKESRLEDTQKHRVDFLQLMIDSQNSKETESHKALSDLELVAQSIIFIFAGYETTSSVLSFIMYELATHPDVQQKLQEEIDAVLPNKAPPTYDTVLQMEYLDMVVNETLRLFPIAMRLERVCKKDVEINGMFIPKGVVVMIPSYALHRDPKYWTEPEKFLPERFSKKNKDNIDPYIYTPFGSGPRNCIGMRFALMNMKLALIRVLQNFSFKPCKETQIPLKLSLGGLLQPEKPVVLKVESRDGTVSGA
Cytochrome P450 2C9 (Homo sapiens), sequence (P11712 whole entry, looked up): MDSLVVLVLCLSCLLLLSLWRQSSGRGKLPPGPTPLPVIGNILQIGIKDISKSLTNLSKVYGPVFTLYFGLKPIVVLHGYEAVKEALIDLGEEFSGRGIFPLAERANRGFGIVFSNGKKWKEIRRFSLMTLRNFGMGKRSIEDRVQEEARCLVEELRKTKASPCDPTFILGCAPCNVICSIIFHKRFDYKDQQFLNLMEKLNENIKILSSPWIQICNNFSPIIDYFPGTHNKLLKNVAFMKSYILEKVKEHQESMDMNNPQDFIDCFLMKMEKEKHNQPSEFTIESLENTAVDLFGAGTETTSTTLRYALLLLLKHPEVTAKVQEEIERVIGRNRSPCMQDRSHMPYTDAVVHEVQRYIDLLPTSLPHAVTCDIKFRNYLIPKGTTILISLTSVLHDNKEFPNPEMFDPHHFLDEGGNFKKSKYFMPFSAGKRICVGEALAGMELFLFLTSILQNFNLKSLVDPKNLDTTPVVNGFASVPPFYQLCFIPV
Cytochrome P450 2C19 (Homo sapiens), sequence (P33261 whole entry, looked up): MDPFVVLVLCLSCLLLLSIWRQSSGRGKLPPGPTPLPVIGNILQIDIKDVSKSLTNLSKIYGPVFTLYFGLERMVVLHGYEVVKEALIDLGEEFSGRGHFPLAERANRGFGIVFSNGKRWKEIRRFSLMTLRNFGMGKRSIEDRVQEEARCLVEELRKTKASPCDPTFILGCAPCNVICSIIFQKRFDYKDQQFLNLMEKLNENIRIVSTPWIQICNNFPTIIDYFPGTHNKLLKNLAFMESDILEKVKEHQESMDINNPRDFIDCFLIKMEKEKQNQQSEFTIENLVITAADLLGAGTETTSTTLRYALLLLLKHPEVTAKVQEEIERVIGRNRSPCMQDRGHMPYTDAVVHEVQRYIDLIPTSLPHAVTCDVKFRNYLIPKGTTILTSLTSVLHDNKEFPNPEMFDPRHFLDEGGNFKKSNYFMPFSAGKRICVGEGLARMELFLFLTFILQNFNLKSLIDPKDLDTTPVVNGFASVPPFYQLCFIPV

`CS(=O)(=O)N1CCC2(CCCN(c3ccncc3)C2)CC1`: the Potency in assay [1] is > 11.4 µM (inactive); in assay [6] it was > 46 µM (inactive); in [8], 79.4 nM (active); in [9], 1.26 µM (active). Moreover, the activity change, negative = inhibition is 10.1% (inactive) in assay [2], -14.2% (inactive) in [4] and 4.5% (inactive) in assay [11]. For the same compound, the Potency result in [3] and in [12] was “inactive” throughout. In assay [5], the activity, negative = inhibition was -2.99% (inactive). In addition, the outcome in assay [7] was inactive. In [10], the activation is 20.8% (inactive). The max response came out at 17.1% in [11] (setting [16]) and 26.8% in [11] (setting [17]).
As to `COc1ccccc1CN1CCCC2(CCN(S(C)(=O)=O)CC2)C1`, the Potency in assay [1] was > 11.4 µM (inactive); in assay [6] it was > 46 µM (inactive); in [14], 0.0631 µM (active). Further, the activity change, negative = inhibition in assay [2] is -4.49% (inactive); in assay [4], -28.3% (inactive); in [11], 2.11% (inactive). Also, the Potency entry in assay [3], in assay [13] and in assay [12] was “inactive” in each case. Also, the activity, negative = inhibition in assay [5] was 6.82% (inactive). The compound was classed as inactive in assay [7]. In addition, the max response in [11] (setting [16]) was -15.8%; in assay [11] (setting [17]), -12.2%.
Turning to `CC(C)NC(=O)N1CCCC2(CCN(C(=O)c3cc(C(F)(F)F)cc(C(F)(F)F)c3)CC2)C1`, the results for the Potency in assay [1] and in assay [6] were > 11.4 µM (inactive) and > 46 µM (inactive), respectively. The values for the activity change, negative = inhibition in assay [2], in [4] and in assay [11] were -19.4% (inactive), 11.4% (inactive) and -6.13% (inactive), respectively. For the same compound, the Potency result in assay [3], in assay [13], in assay [15] and in assay [12] was “inactive” each time. Also, in [5], the activity, negative = inhibition was -13.3% (inactive). Besides, the compound was called inactive in assay [7]. Further, the activation in [10] is -9.04% (inactive). Moreover, the max response in [11] (setting [16]) was found to be 16.6%; in assay [11] (setting [17]) it was 12%.
For the compound `O=C(c1ccco1)N1CCC2(CC1)CN(Cc1cc(C(F)(F)F)cc(C(F)(F)F)c1)C2`, the results for the Potency in assay [1], in assay [6] and in assay [14] were > 11.4 µM (inactive), > 46 µM (inactive) and 6.31 µM (active), respectively. Moreover, the activity change, negative = inhibition is 5.99% (inactive) in [2], 15.6% (inactive) in [4] and -5.85% (inactive) in [11]. The Potency entry in [3] and in assay [12] was “inactive” throughout. Also, the activity, negative = inhibition in [5] was 2.41% (inactive). The result in [7] was inactive. Moreover, the max response was found to be 13.1% in [11] (setting [16]) and 7.42% in assay [11] (setting [17]).
Consider `O=C(c1csnn1)N1CCC[C@@]2(CCN(Cc3nccs3)C2)C1`, for which the values for the Potency in assay [1], in assay [6] and in [14] were > 11.4 µM (inactive), > 46 µM (inactive) and 5.01 µM (active), respectively. Besides, the activity change, negative = inhibition in [2] was 2.1% (inactive); in assay [4], 2.26% (inactive); in assay [11] it was 6.67% (inactive). Moreover, the Potency entry in assay [3], in assay [15] and in [12] was “inactive” each time. Also, in assay [5], the activity, negative = inhibition is -2.25% (inactive). In [7], the compound was called inactive. The activation in assay [10] is -0.307% (inactive). For the same compound, the max response in [11] (setting [16]) was found to be 15.7%; in [11] (setting [17]), 25.3%.
Take `CC(=O)N1CCC2(CC1)CN(c1ccccn1)C2`: the figures for the Potency in assay [1] and in [6] were > 11.4 µM (inactive) and > 46 µM (inactive), respectively. For the same compound, the activity change, negative = inhibition in assay [2] is -8.91% (inactive); in assay [4], 6.27% (inactive); in [11] it was 7.33% (inactive). The Potency result in assay [3], in assay [13] and in assay [12] was “inactive” throughout. The activity, negative = inhibition in [5] is -0.186% (inactive). The max response in assay [11] (setting [16]) was determined as 3.77%; in [11] (setting [17]) it was 14.1%.
`CC(C)NC(=O)N1CC2(CCN(C(=O)c3ccco3)CC2)C1`: the results for the Potency in [1] and in [6] were > 11.4 µM (inactive) and > 46 µM (inactive), respectively. The activity change, negative = inhibition was -14.7% (inactive) in assay [2], 16.4% (inactive) in [4] and -0.739% (inactive) in assay [11]. Besides, the Potency result in assay [3], in assay [13] and in assay [12] was “inactive” each time. Further, in assay [5], the activity, negative = inhibition was -2.76% (inactive). Moreover, the outcome in assay [7] was inactive. The activation in assay [10] was 0.544% (inactive). Besides, the max response in [11] (setting [16]) is -15.7%; in assay [11] (setting [17]) it was -15.1%.
